# Test results taken from PubChem BioAssay (NCI).
# About 79,000 compounds went through this panel and 15% of them were active in at least one assay; those are over-represented in the sample as a whole. Unmarked numbers belong to inactive results. Activity calls are given as the source filed them. Cut-off read from the data, not from the text of the source: active = growth inhibition above about 70%; inactive = the rest.
# Assays:
# [1] = NCI Yeast Anticancer Drug Screen. Data for the rad52 strain (AID 147);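 note: 0% = growth of vehicle-treated control cultures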; conditions: S. cerevisiae rad52 mutant growth inhibition, active compounds read high
# Summary of the method: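 Yeast strain carrying a DNA damage repair alteration was exposed to test compounds. Growth inhibition was measured relative to vehicle-treated controls.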
# [2] = NCI Yeast Anticancer Drug Screen. Data for the wt1 strain (AID 149);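 note: 0% = growth of vehicle-treated wt1 cultures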; conditions: S. cerevisiae wt1 strain (SPY 50644) growth inhibition, active compounds read high
# Summary of the method: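 Yeast wt1 strain exposed to compounds; growth inhibition measured relative to vehicle-treated controls.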
# [3] = NCI Yeast Anticancer Drug Screen. Data for the rad50EPP+ strain (AID 151);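 note: 0% = growth of vehicle-treated control cultures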; conditions: S. cerevisiae rad50 mutant strain, active compounds read high
# Summary of the method: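 Yeast strain carrying rad50 alteration (rad50EPP+) exposed to compounds; growth inhibition measured relative to vehicle-treated controls.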
# [4] = NCI Yeast Anticancer Drug Screen. Data for the rad50 strain (AID 155);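 note: 0% = growth of vehicle-only cultures of the same strain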; conditions: S. cerevisiae rad50 strain growth inhibition, active compounds read high
# Summary of the method: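 Yeast carrying a defined DNA repair defect were exposed to test compounds, and growth was compared with vehicle-treated controls to give percent inhibition.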
# [5] = NCI Yeast Anticancer Drug Screen. Data for the mec2-1 strain (AID 157); conditions: S. cerevisiae mec2-1 strain, active compounds read high
# Summary of the method: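 mec2-1 yeast strain, carrying an alteration in DNA damage repair or cell cycle control, was exposed to compounds; growth inhibition was measured relative to vehicle-treated controls.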
# [6] = NCI Yeast Anticancer Drug Screen. Data for the rad14 strain (AID 159);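 note: 0% = growth of vehicle-treated control cultures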; conditions: S. cerevisiae rad14 strain growth inhibition, active compounds read high
# Summary of the method: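 Yeast cells carrying a defined DNA-repair defect were exposed to compounds, and growth inhibition was calculated relative to vehicle-treated control cultures.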
# [7] = NCI Yeast Anticancer Drug Screen. Data for the sgs1 mgt1 strain (AID 161);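 note: 0% = growth of cultures given vehicle only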; conditions: S. cerevisiae sgs1 mgt1 strain, active compounds read high
# Summary of the method: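 This yeast growth screen uses a strain with defined DNA-repair lesions; compound-treated growth is compared with vehicle-treated growth.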
# [8] = NCI Yeast Anticancer Drug Screen. Data for the CLN2oe strain (AID 163);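 note: 0% = growth of vehicle-only control cultures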; conditions: S. cerevisiae CLN2oe strain, active compounds read high
# Summary of the method: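 Yeast cells carrying a defined cell-cycle control alteration were exposed to test compounds. Growth inhibition was scored against vehicle-treated control cultures.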
# [9] = NCI Yeast Anticancer Drug Screen. Data for the cln2 rad14 strain (AID 165);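 note: 0% = growth equal to vehicle treated cultures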; conditions: S. cerevisiae cln2 rad14 strain, active compounds read high
# Summary of the method: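 Yeast carrying cln2 and rad14 alterations (cell cycle control and DNA damage repair) were exposed to compounds. Growth inhibition was measured against vehicle-treated controls.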
# [10] = NCI Yeast Anticancer Drug Screen. Data for the bub3 strain (AID 167); conditions: S. cerevisiae bub3 mutant strain, active compounds read high
# Summary of the method: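 Compounds were applied to a genetically altered yeast strain carrying a cell-cycle control defect. Growth inhibition was scored against vehicle-treated controls.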
# [11] = NCI Yeast Anticancer Drug Screen. Data for the wt2 strain (AID 169);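 note: 0% = growth of vehicle-treated yeast cultures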; conditions: S. cerevisiae wt2 strain growth inhibition, active compounds read high
# Summary of the method: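 Yeast cells were exposed to test compounds, and growth inhibition was measured relative to vehicle-treated controls.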
# [12] = NCI Yeast Anticancer Drug Screen. Data for the mlh1 strain (AID 171);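 note: 0% = growth of vehicle-treated control cultures of the same strain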; conditions: S. cerevisiae mlh1 strain growth inhibition, active compounds read high
# Summary of the method: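 Yeast carrying a defined genetic alteration in DNA damage repair or cell cycle control were exposed to test compounds. Growth inhibition was measured relative to vehicle-treated controls.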
# [13] = NCI Yeast Anticancer Drug Screen. Data for the mlh1 rad18 strain (AID 175); conditions: S. cerevisiae mlh1 rad18 strain growth inhibition, active compounds read high
# Summary of the method: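 Growth inhibition of the yeast strain was measured after compound exposure and expressed relative to vehicle-treated controls. The strain carries defined defects in DNA damage repair.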
# [14] = NCI Yeast Anticancer Drug Screen. Data for the rad18 strain (AID 177); conditions: S. cerevisiae rad18 mutant growth inhibition, active compounds read high
# Summary of the method: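 Yeast carrying a defined DNA damage repair alteration were exposed to compounds. Growth inhibition was expressed relative to vehicle-treated controls.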
# [15] = NCI Yeast Anticancer Drug Screen. Data for the sgs1 strain (AID 173);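 note: 0% = growth of vehicle-only control cultures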; conditions: S. cerevisiae sgs1 mutant, active compounds read high
# Summary of the method: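 Yeast mutant strains carrying defined defects in DNA damage repair or cell cycle control were exposed to test compounds. Growth inhibition was scored against vehicle-treated controls.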
# [16] = at 5.0 µM (retest, dose inferred, filed as 0.5)
# [17] = at 50.0 µM (retest, dose inferred, filed as 5.0)
smiles,measurement,setting,value
OCCN(CCO)c1ccc2c(c1)Cc1ccccc1-2,growth inhibition,[1]; at 1.2 µM,-9%
same,growth inhibition,[1]; at 3.7 µM,-15%
same,growth inhibition,[1]; at 11.0 µM,3%
same,growth inhibition,[1]; at 33.0 µM,20%
same,growth inhibition,[1]; at 100.0 µM,43%
same,growth inhibition,[2]; at 1.2 µM,0%
same,growth inhibition,[2]; at 3.7 µM,5%
same,growth inhibition,[2]; at 11.0 µM,6%
same,growth inhibition,[2]; at 33.0 µM,6%
same,growth inhibition,[2]; at 100.0 µM,17%
same,growth inhibition,[3]; at 1.2 µM,-6%
same,growth inhibition,[3]; at 3.7 µM,-3%
same,growth inhibition,[3]; at 11.0 µM,17%
same,growth inhibition,[3]; at 33.0 µM,43%
same,growth inhibition,[3]; at 100.0 µM,53%
same,growth inhibition,[4]; at 1.2 µM,-12%
same,growth inhibition,[4]; at 3.7 µM,-15%
same,growth inhibition,[4]; [16],13%
same,growth inhibition,[4]; at 11.0 µM,-13%
same,growth inhibition,[4]; at 33.0 µM,34%
same,growth inhibition,[4]; [17],48%
same,growth inhibition,[4]; at 50.0 µM,34.1%
same,growth inhibition,[4]; at 100.0 µM,65%
same,growth inhibition,[5]; at 1.2 µM,-3%
same,growth inhibition,[5]; at 3.7 µM,-4%
same,growth inhibition,[5]; [16],1%
same,growth inhibition,[5]; at 11.0 µM,-4%
same,growth inhibition,[5]; at 33.0 µM,-7%
same,growth inhibition,[5]; [17],12%
same,growth inhibition,[5]; at 50.0 µM,-11.8%
same,growth inhibition,[5]; at 100.0 µM,1%
same,growth inhibition,[6]; at 1.2 µM,3%
same,growth inhibition,[6]; at 3.7 µM,-4%
same,growth inhibition,[6]; at 11.0 µM,23%
same,growth inhibition,[6]; at 33.0 µM,15%
same,growth inhibition,[6]; at 100.0 µM,31%
same,growth inhibition,[7]; [16],8%
same,growth inhibition,[7]; [17],71% (active)
same,growth inhibition,[7]; at 50.0 µM,52.2%
same,growth inhibition,[8]; at 1.2 µM,-9%
same,growth inhibition,[8]; at 3.7 µM,-8%
same,growth inhibition,[8]; at 11.0 µM,-16%
same,growth inhibition,[8]; at 33.0 µM,-11%
same,growth inhibition,[8]; at 100.0 µM,-7%
same,growth inhibition,[9]; [16],6%
same,growth inhibition,[9]; [17],6%
same,growth inhibition,[9]; at 50.0 µM,-2.7%
same,growth inhibition,[10]; at 1.2 µM,-9%
same,growth inhibition,[10]; at 3.7 µM,-8%
same,growth inhibition,[10]; [16],2%
same,growth inhibition,[10]; at 11.0 µM,-13%
same,growth inhibition,[10]; at 33.0 µM,-13%
same,growth inhibition,[10]; [17],27%
same,growth inhibition,[10]; at 50.0 µM,10.4%
same,growth inhibition,[10]; at 100.0 µM,1%
same,growth inhibition,[11]; at 1.2 µM,5%
same,growth inhibition,[11]; at 3.7 µM,9%
same,growth inhibition,[11]; at 11.0 µM,14%
same,growth inhibition,[11]; at 33.0 µM,29%
same,growth inhibition,[11]; at 100.0 µM,45%
same,growth inhibition,[12]; at 1.2 µM,-13%
same,growth inhibition,[12]; at 3.7 µM,-7%
same,growth inhibition,[12]; at 11.0 µM,-6%
same,growth inhibition,[12]; at 33.0 µM,-6%
same,growth inhibition,[12]; at 100.0 µM,26%
same,growth inhibition,[13]; [16],23%
same,growth inhibition,[13]; [17],84% (active)
same,growth inhibition,[13]; at 50.0 µM,77.4% (active)
same,growth inhibition,[14]; at 1.2 µM,-8%
same,growth inhibition,[14]; at 3.7 µM,4%
same,growth inhibition,[14]; at 11.0 µM,18%
same,growth inhibition,[14]; at 33.0 µM,82% (active)
same,growth inhibition,[14]; at 100.0 µM,90% (active)
COC(=O)c1n[nH]c(C)c1N=NN(C)CCC#N,growth inhibition,[1]; at 1.2 µM,46%
same,growth inhibition,[1]; at 3.7 µM,91% (active)
same,growth inhibition,[1]; at 11.0 µM,97% (active)
same,growth inhibition,[1]; at 33.0 µM,98% (active)
same,growth inhibition,[1]; at 100.0 µM,99% (active)
same,growth inhibition,[2]; at 1.2 µM,-6%
same,growth inhibition,[2]; at 3.7 µM,-5%
same,growth inhibition,[2]; at 11.0 µM,97% (active)
same,growth inhibition,[2]; at 33.0 µM,99% (active)
same,growth inhibition,[2]; at 100.0 µM,99% (active)
same,growth inhibition,[3]; at 1.2 µM,26%
same,growth inhibition,[3]; at 3.7 µM,77% (active)
same,growth inhibition,[3]; at 11.0 µM,95% (active)
same,growth inhibition,[3]; at 33.0 µM,97% (active)
same,growth inhibition,[3]; at 100.0 µM,99% (active)
same,growth inhibition,[4]; at 1.2 µM,18%
same,growth inhibition,[4]; at 3.7 µM,81% (active)
same,growth inhibition,[4]; [16],69%
same,growth inhibition,[4]; at 11.0 µM,96% (active)
same,growth inhibition,[4]; at 33.0 µM,98% (active)
same,growth inhibition,[4]; [17],96% (active)
same,growth inhibition,[4]; at 50.0 µM,98.5% (active)
same,growth inhibition,[4]; at 100.0 µM,99% (active)
same,growth inhibition,[5]; at 1.2 µM,2%
same,growth inhibition,[5]; at 3.7 µM,3%
same,growth inhibition,[5]; [16],-31%
same,growth inhibition,[5]; at 11.0 µM,99% (active)
same,growth inhibition,[5]; at 33.0 µM,99% (active)
same,growth inhibition,[5]; [17],98% (active)
same,growth inhibition,[5]; at 50.0 µM,99.2% (active)
same,growth inhibition,[5]; at 100.0 µM,99% (active)
same,growth inhibition,[6]; at 1.2 µM,1%
same,growth inhibition,[6]; at 3.7 µM,11%
same,growth inhibition,[6]; at 11.0 µM,72% (active)
same,growth inhibition,[6]; at 33.0 µM,99% (active)
same,growth inhibition,[6]; at 100.0 µM,99% (active)
same,growth inhibition,[7]; [16],-11%
same,growth inhibition,[7]; [17],96% (active)
same,growth inhibition,[7]; at 50.0 µM,98.8% (active)
same,growth inhibition,[9]; [16],-41%
same,growth inhibition,[9]; [17],98% (active)
same,growth inhibition,[9]; at 50.0 µM,97.8% (active)
same,growth inhibition,[10]; at 1.2 µM,-21%
same,growth inhibition,[10]; at 3.7 µM,-16%
same,growth inhibition,[10]; [16],-71%
same,growth inhibition,[10]; at 11.0 µM,80% (active)
same,growth inhibition,[10]; at 33.0 µM,99% (active)
same,growth inhibition,[10]; [17],97% (active)
same,growth inhibition,[10]; at 50.0 µM,99% (active)
same,growth inhibition,[10]; at 100.0 µM,98% (active)
same,growth inhibition,[11]; at 1.2 µM,0%
same,growth inhibition,[11]; at 3.7 µM,11%
same,growth inhibition,[11]; at 11.0 µM,99% (active)
same,growth inhibition,[11]; at 33.0 µM,99% (active)
same,growth inhibition,[11]; at 100.0 µM,99% (active)
same,growth inhibition,[12]; at 1.2 µM,7%
same,growth inhibition,[12]; at 3.7 µM,0%
same,growth inhibition,[12]; at 11.0 µM,98% (active)
same,growth inhibition,[12]; at 33.0 µM,99% (active)
same,growth inhibition,[12]; at 100.0 µM,99% (active)
same,growth inhibition,[15]; at 1.2 µM,15%
same,growth inhibition,[15]; at 3.7 µM,70% (active)
same,growth inhibition,[15]; at 11.0 µM,99% (active)
same,growth inhibition,[15]; at 33.0 µM,99% (active)
same,growth inhibition,[15]; at 100.0 µM,99% (active)
same,growth inhibition,[13]; [16],-49%
same,growth inhibition,[13]; [17],97% (active)
same,growth inhibition,[13]; at 50.0 µM,98.8% (active)
same,growth inhibition,[14]; at 1.2 µM,16%
same,growth inhibition,[14]; at 3.7 µM,68%
same,growth inhibition,[14]; at 11.0 µM,95% (active)
same,growth inhibition,[14]; at 33.0 µM,98% (active)
same,growth inhibition,[14]; at 100.0 µM,99% (active)
